The list is not random: actives were taken first. Their share in the collection is about 11%.
HP1b chromo inh: HTS for Inhibitors of HP1-beta Chromodomain Interactions with Methylated Histone Tails; Potency, µM (series often up to 114 µM), for the others: at the top dose activity change, negative = inhibition, most hits filed as inhibitors; AID 540317, 2011; AlphaScreen HP1-beta / biotin-H3K9me3 peptide binding; 0.56% of 390,000 active; Chromobox protein homolog 1 (Homo sapiens), P83916; also: nearly all actives have a fitted effect of over 70% in size
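Compound inhibition of the preformed complex between 50 nM HP1-beta and 50 nM biotinylated H3K9me3 peptide was read by AlphaScreen. Buffer was PBS pH 7.4 with 0.01% Tween-20. Incubations ran 30 min at room temperature, with 10 ug/mL donor/acceptor beads.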
BAZ2B inh: qHTS Assay for Inhibitors of BAZ2B | Bromodomain adjacent to zinc finger domain protein 2B (Homo sapiens), Q9UIF8 | AlphaScreen BAZ2B-H3K14Ac peptide displacement | Potency, µM (highest dose often 114 µM), for the others: at the top dose activity change, negative = inhibition, hits mostly inhibitors | 4.4% of 360,000 active; also: % is scaled to controls: 0 for no effect and ±100 for the full control effect; nearly all actives have a fitted effect of over 60% in size
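Compounds, titrated to a top concentration of 110 uM, were incubated 30 min at room temperature with preformed BAZ2B/acetyl-K14 H3 peptide complex (50 nM each). Proximity signal was measured by AlphaScreen after 20 min with beads.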
L3MBTL1 inh: qHTS Assay for the Inhibitors of L3MBTL1 | Lethal(3)malignant brain tumor-like protein 1 (Homo sapiens), Q9Y468 | AlphaScreen L3MBTL1–H3K9me1 peptide binding | Potency, µM (titrated, usually from 57.1 µM), for inactives: at the top dose activity, negative = inhibition, actives largely listed as inhibitors | 0.66% of 230,000 active | AID 485360, 2010; also: % is scaled to controls: 0 for no effect and ±100 for the full control effect; nearly all actives have a fitted effect of over 60% in size
Target sequence (Q9Y468 whole entry, looked up): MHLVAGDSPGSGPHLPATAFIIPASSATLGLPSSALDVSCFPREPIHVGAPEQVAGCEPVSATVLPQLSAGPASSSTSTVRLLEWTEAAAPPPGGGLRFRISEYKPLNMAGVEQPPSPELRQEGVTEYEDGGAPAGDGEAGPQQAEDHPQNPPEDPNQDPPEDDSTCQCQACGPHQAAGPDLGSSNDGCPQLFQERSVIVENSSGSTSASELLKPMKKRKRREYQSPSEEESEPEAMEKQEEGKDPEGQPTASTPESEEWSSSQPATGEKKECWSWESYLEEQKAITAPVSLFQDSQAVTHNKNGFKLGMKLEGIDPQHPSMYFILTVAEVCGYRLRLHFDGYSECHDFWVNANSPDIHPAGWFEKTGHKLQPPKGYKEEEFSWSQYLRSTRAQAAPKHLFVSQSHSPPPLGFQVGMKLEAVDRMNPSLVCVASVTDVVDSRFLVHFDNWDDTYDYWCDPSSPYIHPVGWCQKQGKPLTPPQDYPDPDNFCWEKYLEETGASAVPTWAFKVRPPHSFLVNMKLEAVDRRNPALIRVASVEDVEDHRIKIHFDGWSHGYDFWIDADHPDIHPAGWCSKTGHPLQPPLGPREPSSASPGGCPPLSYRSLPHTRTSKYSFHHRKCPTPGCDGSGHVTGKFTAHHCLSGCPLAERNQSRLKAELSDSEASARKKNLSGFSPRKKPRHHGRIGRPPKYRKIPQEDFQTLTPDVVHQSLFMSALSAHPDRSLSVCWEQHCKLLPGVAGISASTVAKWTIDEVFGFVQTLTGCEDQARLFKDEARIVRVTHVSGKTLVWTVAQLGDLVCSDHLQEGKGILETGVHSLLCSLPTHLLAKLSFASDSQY
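L3MBTL1 50 nM + b-AHA-H3(1-15)K9me1 75 nM, 30 min RT; compound added, 30 min RT; streptavidin donor/Ni-chelate acceptor beads 10 ug/mL each final, 30 min RT dark; AlphaScreen read.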
JMJD2A Tudor: qHTS Assay for Inhibitors of JMJD2A-Tudor Domain. Lysine-specific demethylase 4A (Homo sapiens), O75164. AlphaScreen JMJD2A-Tudor / H3K4me3 peptide binding. Potency, µM (highest dose often 114 µM), inactives show top-dose activity change, negative = inhibition, hits mostly inhibitors. 4.4% of 390,000 active. AID 504339, 2011; also: % is scaled to controls: 0 for no effect and ±100 for the full control effect; nearly all actives have a fitted effect of over 50% in size
G9a block: qHTS Assay for Inhibitors of Histone Lysine Methyltransferase G9a; G9a H3K9 monomethylation, AlphaScreen, 2 h; 8.8% of 350,000 active; Potency, µM (series often up to 102 µM), for inactives: top-dose activity, negative = inhibition, most hits filed as inhibitors; also: % is scaled to controls: 0 for no effect and ±100 for the full control effect; nearly all actives have a fitted effect of over 75% in size
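Signal arises when biotinylated H3K9 peptide, once monomethylated, bridges streptavidin donor and antibody-captured acceptor beads. Enzyme at 20 nM was preincubated 15 min with test compounds; peptide 500 nM and SAM 20 uM then reacted for 2 h.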
Active calls of the source: *; ! = repeats disagree; [ ] = dose if it differs, or a comment. Calls follow the shape of the dose curve; as a rule, active = well fitted inhibition curve with a large enough effect; inconclusive = small, poorly fitted or top-dose-only effect; inactive = no such curve, though single readings can be large or run the other way. Potency is read from the fitted curve at half-maximal effect.

Results for CC(C)(C)NCC(O)c1cc(Cl)c(N)c(C(F)(F)F)c1 (stereo unspecified) ?
G9a block: -45%[12.7 µM]

How did N#Cc1ccc(CN2CCC3(CC2)CCN(C(=O)Oc2ccccc2)CC3)cc1 do in these assays?
G9a block: 2%[12.7 µM]

How did CC/C(CC(c1ccccc1)c1c(O)c2ccccc2oc1=O)=N\NC(N)=S (stereo unspecified) do in these assays?
HP1b chromo inh: inconclusive; BAZ2B inh: -1%; L3MBTL1 inh: -10%; JMJD2A Tudor: 3.2µM*; G9a block: -6%[59 µM]

What do the screens show for `CC(N)Cc1ccccc1Sc1ccc(O)cc1` (stereo unspecified)?
BAZ2B inh: -5%[57.1 µM]; L3MBTL1 inh: 3%; G9a block: 35µM*

What do the screens show for `CC1OC(OC2C(O)CC(OC3C(O)CC(OC4CCC5(C)C(CCC6C5CCC5(C)C(C7=CC(=O)OC7)CCC65O)C4)OC3C)OC2C)CC(O)C1O` (stereo unspecified)?
G9a block: 13%[59 µM]

What do the screens show for `CCCCn1c(O)c(/C=N/NC(=O)c2ccncc2)c(=O)[nH]c1=S`?
HP1b chromo inh: 57%; BAZ2B inh: 79µM*; L3MBTL1 inh: -23%; JMJD2A Tudor: -28%; G9a block: -4%

How did Clc1ccc(CS[C@@H](Cn2ccnc2)c2ccc(Cl)cc2Cl)cc1 do in these assays?
G9a block: -12%[21.5 µM]

How did Cc1cccc(C2CC(=O)Oc3c2c(=O)oc2ccccc32)c1 (stereo unspecified) do in these assays?
HP1b chromo inh: 10%; BAZ2B inh: inconclusive; JMJD2A Tudor: -14%; G9a block: -30%[59 µM]

Results for O=C(O)c1ccccc1S ?
BAZ2B inh: 3%; L3MBTL1 inh: 5%; G9a block: 40µM*

How did CC(=O)N1CCN(c2ccc([N+](=O)[O-])cc2C=C2C(=O)NC(=O)NC2=O)CC1 do in these assays?
HP1b chromo inh: 39%; BAZ2B inh: 13%; L3MBTL1 inh: 8%; JMJD2A Tudor: 0%; G9a block: 40µM*

How did C=CCN1C(=O)/C(=C/c2cc(C)n(-c3cccnc3)c2C)C(=O)NC1=S do in these assays?
HP1b chromo inh: 4%; BAZ2B inh: -39%; L3MBTL1 inh: -20%; JMJD2A Tudor: -12%; G9a block: inconclusive

What do the screens show for `Cn1cnc(CCN)c1`?
HP1b chromo inh: 17%; JMJD2A Tudor: 14µM*; G9a block: 7.9µM*!

What do the screens show for `S=c1[nH]nc(-c2ccn[nH]2)n1-c1ccccc1Cl`?
HP1b chromo inh: inconclusive; BAZ2B inh: 50µM*; L3MBTL1 inh: -4%; JMJD2A Tudor: 20µM*; G9a block: 3.2µM*

How did CC(C)NC(=O)N1CCC2(CC1)CCN(C(=O)Oc1ccccc1)CC2 do in these assays?
G9a block: -19%[12.7 µM]

How did Cc1oc(-c2cccc(Cl)c2)nc1CN1CCC(C(=O)NCCCN2CCN(c3cccc(Cl)c3)CC2)CC1 do in these assays?
HP1b chromo inh: -8%; BAZ2B inh: 28µM*; JMJD2A Tudor: 32µM*; G9a block: inconclusive

Results for O=C1NC(=O)C(=Cc2ccc3c(c2)OCO3)C(=O)N1 ?
BAZ2B inh: -14%; L3MBTL1 inh: 2%; G9a block: 50µM*

Results for Cc1ccc(/C=C2/C(=O)NC(=O)N(CC3CCCO3)C2=O)s1 (stereo unspecified) ?
HP1b chromo inh: 38%; BAZ2B inh: -24%; L3MBTL1 inh: -9%; JMJD2A Tudor: -9%; G9a block: 13µM*
